According to PubChem BioAssay (NCI):
About 79,000 compounds went through this panel and 15% of them were active in at least one assay; those are over-represented in the sample as a whole. The source made the active and inactive calls. No stated cut-off is given here; in the data, active means growth inhibition above about 70%; inactive means the rest.

Tests used:
[1] = NCI Yeast Anticancer Drug Screen. Data for the rad50 strain (AID 155);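 further: 0% = growth of vehicle-only cultures of the same strain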; conditions: S. cerevisiae rad50 strain growth inhibition; at 50.0 µM; hits give high values
How it was run: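 Cells are treated with compound, grown, and their growth is then scored against vehicle-only cultures of the same repair-deficient yeast strain.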

[2] = NCI Yeast Anticancer Drug Screen. Data for the mec2-1 strain (AID 157); conditions: S. cerevisiae mec2-1 strain, at 50.0 µM, hits give high values
How it was run: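 Using mec2-1 yeast: add compound, measure growth, express inhibition versus vehicle-treated cultures.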

[3] = NCI Yeast Anticancer Drug Screen. Data for the sgs1 mgt1 strain (AID 161);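 further: 0% = growth of cultures given vehicle only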; conditions: S. cerevisiae sgs1 mgt1 strain, at 50.0 µM, hits give high values
How it was run: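 Compounds are added to genetically altered yeast, and growth is compared with cultures given vehicle alone to give percent inhibition.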

[4] = NCI Yeast Anticancer Drug Screen. Data for the cln2 rad14 strain (AID 165);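 further: 0% = growth equal to vehicle treated cultures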; conditions: S. cerevisiae cln2 rad14 strain, at 50.0 µM, hits give high values
How it was run: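 Yeast strain cln2 rad14, bearing defects in cell cycle control and DNA repair, serves as the test system; values reflect growth inhibition compared with vehicle.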

[5] = NCI Yeast Anticancer Drug Screen. Data for the bub3 strain (AID 167); conditions: S. cerevisiae bub3 mutant strain, at 50.0 µM, hits give high values
How it was run: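 Part of a panel of yeast mutants defective in DNA damage repair or cell cycle regulation. Each strain is grown with compound, and inhibition is calculated relative to solvent-treated cultures.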

[6] = NCI Yeast Anticancer Drug Screen. Data for the mlh1 rad18 strain (AID 175); conditions: S. cerevisiae mlh1 rad18 strain growth inhibition; at 50.0 µM; hits give high values
How it was run: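 Steps: expose repair-defective yeast to compound; measure growth; express inhibition against vehicle-treated controls.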

Measured: growth inhibition

CCOP(=O)(OCCN(C)C)C(c1ccccc1)c1ccccc1 (stereo unspecified)
inactive: [1] 19.9% | [2] -3.85% | [3] -10.8% | [4] -6.25% | [5] -9.75% | [6] 34.6%

CNc1nc(N(C)C)nc(N(C)C)n1
inactive: [1] 25.2% | [2] 16.9% | [3] 15.6% | [4] 28.9% | [5] 26.8% | [6] 26.6%

C#C[C@@H](CCCC)OC(=O)N[C@H](C)c1ccccc1
inactive: [1] 58.9% | [2] 49.6% | [3] 64.5% | [4] -11.6% | [5] 22.5% | [6] 16.1%

COc1ccc(CNc2ccccc2)cc1OC
inactive: [1] -6% | [2] 7.95% | [3] -3% | [4] -33.6% | [5] -9.15% | [6] -40%

Cc1nc(/C=C2\C(=O)C=Cc3ccccc32)c(O)o1
inactive: [1] 7.85% | [2] -6.3% | [3] 8.35% | [4] -63% | [5] 16% | [6] 0.3%

CCc1ccc(O)cc1
inactive: [1] -3.4% | [2] -25.9% | [3] 13.3% | [4] 5.85% | [5] -11.9% | [6] 6.3%

ClC1=CC(Cl)=C2N=C(N3CCCC3)N=C3N=C(N4CCCC4)N=C1N32
inactive: [1] -15.2% | [2] -5.45% | [3] -19.7% | [4] -10.6% | [5] 1.6% | [6] 4.55%

CC(CC(C)(C)C)C(=O)O (stereo unspecified)
inactive: [1] -4.05% | [2] -5.75% | [3] 2.55% | [4] 1.2% | [5] 6.85% | [6] 7.25%

Cc1nc(C)c(N2CCN(S(N)(=O)=O)CC2)c(=O)[nH]1
inactive: [1] -70.3% | [2] -26.9% | [3] -30.8% | [4] 6.6% | [5] 3.4% | [6] -21.8%

CC1(C)OC(=O)C(=Cc2ccc(O)cc2)C(=O)O1
inactive: [1] -20.9% | [2] -9.45% | [3] -34.5% | [4] -4.6% | [5] -21.5% | [6] -34.3%

CCCCNc1nc(NC2OCC(OC(C)=O)C(OC(C)=O)C2OC(C)=O)c(N=O)c(=O)n1C (stereo unspecified)
inactive: [1] -4% | [2] -21.4% | [3] -4.3% | [4] -28.4% | [5] -12.5% | [6] -2.9%

CCC(C(=O)O)C1=CCCCC1 (stereo unspecified)
inactive: [1] 15.7% | [2] -13.6% | [3] 16.2% | [4] 16.1% | [5] -14.2% | [6] 4.45%

O=C(N/N=C/c1ccc(Cl)cc1Cl)c1ccccc1SSc1ccccc1C(=O)N/N=C/c1ccc(Cl)cc1Cl
inactive: [1] -19.1% | [2] 1.55% | [3] -5.45% | [4] -8.1% | [5] -9.75% | [6] 19.8%

C1CSC[C@H]2COC[C@@H](CSCCS1)S2
inactive: [1] -0.5% | [2] 4.25% | [3] -2.55% | [4] 18.9% | [5] 9.05% | [6] -7.9%

O=C(/C=C(\C(=O)c1cccs1)c1cccs1)c1ccc(C(=O)/C=C(\C(=O)c2cccs2)c2cccs2)cc1
inactive: [1] 3.6% | [2] -23.9% | [3] 19% | [4] -25.1% | [5] -15.6% | [6] -5.85%

CC12OC(=O)CC1C(c1ccccc1)(c1ccccc1)O2 (stereo unspecified)
inactive: [1] -7% | [2] -8% | [3] 4.1% | [4] -50.2% | [5] 2.75% | [6] -1.85%

COc1ccc(CCNC(=S)NC(=O)c2ccc(Cl)c(Cl)c2)cc1OC
inactive: [1] 47.6% | [2] 47% | [3] 68.3% | [4] 49.5% | [5] 44.4% | [6] 56%

O=C(Nc1ccc(Cl)cc1)Oc1ccc(Br)cc1Br
inactive: [1] 10.9% | [2] -3.95% | [3] 10.7% | [4] 4.65% | [5] -2.7% | [6] 13.2%

O=C1C(NS(=O)(=O)c2ccccc2)=C(n2cnc3ccccc32)C(=O)c2ccccc21
inactive: [1] 0.75% | [2] 4.4% | [3] 12.1% | [4] -1.95% | [5] 1.65% | [6] -58.8%

Nc1cc(Cc2ccccc2)ccc1O
inactive: [1] 42.5% | [2] 25.8% | [3] 58.8% | [4] 18.8% | [5] 31.2% | [6] 46.7%

Cn1c(=O)c2c(ncn2CCSCC2=NS(=O)(=O)c3cc(S(N)(=O)=O)c(C(F)(F)F)cc3N2)n(C)c1=O
inactive: [1] 2.8% | [2] 1.75% | [3] -6.5% | [4] -35.6% | [5] 14.1% | [6] 4.95%

N#Cc1c(O)c(N=Nc2ccccc2F)c(=O)n2c1[nH]c1ccccc12
inactive: [1] -24.4% | [2] -15.7% | [3] -10.4% | [4] 4.1% | [5] -6.85% | [6] -47.8%

O=C(NNc1ccccc1)NNc1ccccc1
inactive: [1] 32.8% | [2] 21.4% | [3] 45.3% | [4] 46.3% | [5] 20.8% | [6] 29.8%

CCN(CC)CC(=O)N1CCc2c([nH]c3ccccc23)C1c1cccnc1 (stereo unspecified)
inactive: [1] -40.1% | [2] -21.4% | [3] -11.6% | [4] -5.95% | [5] -35.5% | [6] -34.5%

CSc1cc2c(cc1[N+](=O)[O-])C(=O)c1ccccc1-2
inactive: [1] -1.85% | [2] 5.75% | [3] 0.8% | [4] 0.6% | [5] 4.05% | [6] 5.6%

NC(=O)c1ncn(C2OC(CO)C(O)C2O)c1C(N)=O (stereo unspecified)
inactive: [1] -7.6% | [2] -24.8% | [3] -12.5% | [4] -4.9% | [5] -0.3% | [6] -24.6%

CCc1ccccc1NC(=O)CCl
inactive: [1] 9.15% | [2] 0.3% | [3] -0.35% | [4] 17.6% | [5] -3.1% | [6] 2.75%

Cc1cc(C)c(C#N)c(N)n1
inactive: [1] -0.8% | [2] -12.8% | [3] -14.3% | [4] -17.9% | [5] 7.7% | [6] -14.9%

CNc1ccc(C)cc1S(=O)(=O)c1ccccc1[N+](=O)[O-]
inactive: [1] 65.5% | [2] 42.5% | [3] 58.1% | [4] 29.2% | [5] 47.1% | [6] 16.1%

CN1C(C)(C)NC(=S)C1(C)C
inactive: [1] 26.9% | [2] -18.1% | [3] -5.5% | [4] 11.7% | [5] 1.65% | [6] -9.65%

O=C(CC1NCCS1)OCc1ccc(Br)cc1 (stereo unspecified)
inactive: [1] 26.5% | [2] 14.1% | [3] 9.8% | [4] 24.7% | [5] 16.9% | [6] 50%

Nc1nc2c(N)cc(C(F)(F)F)cc2nc1-c1ccccc1
inactive: [1] -38.2% | [2] -17.2% | [3] -1.9% | [4] 7.95% | [5] -6.25% | [6] -12.4%

CCCCCCP(=O)(CCCCCC)C1CCCCC1
active: [1] 98.1% | [2] 99.5% | [3] 99.3% | [4] 97.6% | [5] 99% | [6] 99%

CCOC(=O)c1nc2ccccc2nc1NCc1ccc(Cl)cc1Cl
inactive: [1] 6.45% | [2] 19% | [3] -24.7% | [4] 8% | [5] -16.6% | [6] -30.9%

CCCCCCCCCCCC(=O)O
inactive: [1] -0.85% | [2] 0.7% | [3] 25.6% | [4] -7.45% | [5] 10.1% | [6] 19.2%

Cc1c(C)c2c(c(C)c1Cl)CC2(Cl)Cl
inactive: [1] 3.6% | [2] 4% | [3] -9.15% | [4] -41.8% | [5] -5.55% | [6] -9.5%

O=c1/c(=C/c2cccc([N+](=O)[O-])c2)sc2nc3ccccc3n12
inactive: [1] -9.95% | [2] -12.7% | [3] -18.1% | [4] -4.65% | [5] -10.1% | [6] -12.7%

COC(=O)NN(C(=O)OC)C12CCCCC1N(C(=O)OC)N(C(=O)OC)c1c2ccc2cc(OC)ccc12 (stereo unspecified)
inactive: [1] 24.4% | [2] -0.7% | [3] 7.65% | [4] -14.1% | [5] 4.2% | [6] 10.9%

Cc1nn(C(=O)c2cccnc2)c(-c2ccccc2)c1N=Nc1ccc(S(=O)(=O)Nc2ncccn2)cc1
inactive: [1] 23.7% | [2] 18.4% | [3] 31.4% | [4] 33% | [5] 0.7% | [6] 42.5%

O=C(N/C(=C/c1ccccc1)C(=O)N1CCN(C(=O)/C(=C\c2ccccc2)NC(=O)c2ccccc2)CC1)c1ccccc1
inactive: [1] 0.9% | [2] -0.45% | [3] -8.05% | [4] -5.7% | [5] -6.8% | [6] -2.95%

CCN(CC)c1ccc(/C=N\NC(=O)CCCC(=O)N/N=C/c2ccc(N(CC)CC)cc2)cc1
inactive: [1] -27.6% | [2] 2.65% | [3] -22.9% | [4] -21.9% | [5] 5% | [6] -30.4%
